Screening results (PubChem)
Hits are enriched below; roughly 10% of the tested compounds scored in any of these assays.
KB-3-1 cytotox = KB-3-1 parental cell cytotoxicity | KB-3-1 viability, CellTiter-Glo ATP luminescence, 72 h | Potency, µM (series often up to 46.1 µM), hits mostly cytotoxic | 400,000 tested, 1.4% active | AID 1347075; note: % is set by controls: 0 for no effect and ±100 for the full control effect; nearly all actives have a fitted effect of over 60% in size
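Viability of parental KB-3-1 cells, measured by CellTiter-Glo luminescence, followed a 72 h incubation at 37 °C with pinned compounds in phenol-red-free DMEM containing 10% FBS.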
SW480 rerep = DNA re-replication induction in SW480 cells; Potency, µM (top dose mostly 46.1 µM), for the others: at the highest dose re-replication activation, usual class: activators; 340,000 tested, 1.8% active; SW480 DNA re-replication, Hoechst DNA content imaging, 48 h; AID 624297; note: % of control where 0% means no effect; nearly all actives have a fitted effect of over 55% in size
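Readout is total intensity of Hoechst-stained nuclei, excited at 405 nm and collected at 500-530 nm. Compound treatment lasted 48 hr at 37 C in 5% CO2 before staining.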
MCF10A rerep = DNA re-replication induction in MCF 10a cells. 350,000 tested, 2.9% active. MCF 10A DNA re-replication, Hoechst nuclear intensity, 48 h. Potency, µM (titrated, usually from 46.1 µM), without a hit: top-dose activity, positive = re-replication, hits mostly activators; note: % of control where 0% means no effect; nearly all actives have a fitted effect of over 50% in size
KB-V1 cytotox = KB-V1 MDR subline cytotoxicity; KB-V1 MDR cells viability, CellTiter-Glo, 72 h; Potency, µM (titrated, usually from 46.1 µM), actives largely listed as cytotoxic; 400,000 tested, 3.4% active; note: % is set by controls: 0 for no effect and ±100 for the full control effect; nearly all actives have a fitted effect of over 60% in size
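Cytotoxicity toward P-gp-expressing KB-V1 cells was determined as loss of CellTiter-Glo luminescence after 72 h at 37 degrees C. Compounds were tested in quantitative HTS format across a concentration range, with curves fitted to normalized data.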
Gal4-VP16 FLuc = Gal4-VP16 reporter inhibition counter-screen; Drosophila S2 Gal4-VP16 UAS-luciferase, luminescence, 20 h; Potency, µM (doses to about 53.6 µM), without a hit: at the highest dose activity, negative = inhibition, actives largely listed as inhibitors; 310,000 tested, 3.5% active;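 note: Gal4-VP16 expression switched on by copper sulfate through the metallothionein promoter; % is set by controls: 0 for no effect and ±100 for the full control effect; nearly all actives have a fitted effect of over 50% in size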
RORg inh = blocks mouse ROR gamma transcriptional activity | P51450 | Drosophila S2 Gal4-RORgamma UAS-luciferase reporter, 20 h | Potency, µM (doses to about 53.6 µM), for inactives: top-dose activity change, negative = inhibition, actives largely listed as inhibitors | 310,000 tested, 5.4% active; note: % is set by controls: 0 for no effect and ±100 for the full control effect; nearly all actives have a fitted effect of over 60% in size
Target sequence (P51450 whole entry, looked up, the tested form may be a part): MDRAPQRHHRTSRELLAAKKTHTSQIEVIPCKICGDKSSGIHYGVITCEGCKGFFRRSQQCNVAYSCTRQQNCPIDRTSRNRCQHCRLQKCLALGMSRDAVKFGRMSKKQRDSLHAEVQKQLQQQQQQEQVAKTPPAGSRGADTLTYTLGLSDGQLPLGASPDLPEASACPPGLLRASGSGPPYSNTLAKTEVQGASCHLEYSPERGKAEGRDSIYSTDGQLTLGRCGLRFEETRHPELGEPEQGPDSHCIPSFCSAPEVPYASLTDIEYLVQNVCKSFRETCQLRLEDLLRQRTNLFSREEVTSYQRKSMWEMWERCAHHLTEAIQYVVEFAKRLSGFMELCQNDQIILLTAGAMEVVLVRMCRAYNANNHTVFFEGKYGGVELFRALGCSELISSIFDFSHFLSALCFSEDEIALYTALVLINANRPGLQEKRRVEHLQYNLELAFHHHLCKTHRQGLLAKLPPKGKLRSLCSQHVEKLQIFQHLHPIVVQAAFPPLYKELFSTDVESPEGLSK
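In this cell-based reporter format, copper sulfate (700 uM final) drives Gal4–ROR gamma fusion expression from a metallothionein promoter in Drosophila Schneider cells; compounds preincubated 1 hr, reporter read after 20 hr at ambient temperature.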
Starred values were filed as active, the others as inactive; i = inactive; ? = inconclusive; · = no result shown; ! = not confirmed by another sample; [ ] = remark or other dose. Calls come from the whole dose curve; as a rule, active = well fitted curve in the direction sought with a large enough effect; inconclusive = small, poorly fitted or top-dose-only effect, or another doubt; inactive = no such curve, though single readings can be large; an effect the other way counts as inactive or inconclusive. Potency is the fitted concentration of half-maximal effect.

SMILES	KB-3-1 cytotox	SW480 rerep	MCF10A rerep	KB-V1 cytotox	Gal4-VP16 FLuc	RORg inh
S=C(NCc1ccco1)Nc1ccc(Cl)cn1	i	4%	1%	i	2.8µM*	2.5µM*
C=CCNc1nc(NCCOC)c2sc(-c3ccccc3)cc2n1	i	·	·	?	·	·
COc1ccc(C2CC(c3c(-c4ccccc4)c4cc(Cl)ccc4[nH]c3=O)=NN2S(C)(=O)=O)cc1 (stereo not given)	i	6%	?	i	-14%	-21%
CN(C)S(=O)(=O)c1cc(NC(=O)CSc2nn(-c3ccc(Cl)cc3)c(=S)s2)ccc1Cl	?	16%	7%	16µM*	-2%	?
COc1ccc(N2CCN(CCNC(=O)c3ccc4c(c3)[nH]c(=S)n3c5ccccc5nc43)CC2)cc1	i	7.3µM*	13%	i	3.5µM*	6.3µM*
COc1ccc(Cc2nnc(NC(=O)Nc3ccc(C)cc3)s2)cc1OC	i	9%	-2%	i	5%	0%
Cc1nn(CC#N)c(=O)n1-c1ccccc1F	i	4%	0%	i	4%	10µM*
COc1ccc(C)cc1-n1nnnc1SC/C(O)=C(\C#N)c1nc2ccccc2[nH]1	i	8%	4%	i	?	13µM*
CCOC(=O)c1c(C(C)(C)C)oc2ccc(O)cc12	i	-2%	-4%	i	16µM*	-33%
CN(CC(=O)Nc1c(Cl)cccc1Cl)C(=O)C1CCN(C(=O)Nc2ccccc2)CC1	i	-3%	0%	i	·	·
C=CC[C@@H]1C=C[C@@H](O/N=C\[C@@H](OC)[C@H](C)/C=C\CC(=O)OC)[C@@H](CO)O1	·	·	·	·	2%[10 µM]	1%[10 µM]
NS(=O)(=O)c1ccc(N/N=C/c2cn(-c3ccccc3)nc2-c2cccs2)cc1	?	?	13µM*	?	?	?
O=C(Cc1cccs1)NNC(=S)NC(=O)c1ccccc1	?	-4%	?	?	10µM*	7.9µM*
Cc1c(Cl)cccc1N=c1c([N+](=O)[O-])nn(-c2ccccc2)n1O	i	2%	18%	i	-10%	-8%
COc1ccc(NS(=O)(=O)c2ccc(N3CCOCC3)c(NC(=O)c3ccccc3Cl)c2)cc1	16µM*	?	?	10µM*	-10%	24%
S=c1[nH]nc(-c2cc3c(s2)-c2ccccc2CC3)o1	i	8.2µM*	?	i	10µM*	5µM*
O=C1OC(C(=O)O)Cc2ccccc21 (stereo not given)	i	?	18µM*	i	-3%	-17%
O=C(c1cc(-c2ccc(Cl)cc2Cl)on1)N1CCOCC1	i	-8%	-3%	i	?	10µM*
CCc1ccc(NC(=O)CSc2nnc(-c3nonc3NC(C)=O)n2-c2ccccc2)cc1	i	·	·	i	·	·
Cc1cccc(NC(=S)NCCc2ccccn2)c1	i	-14%	2%	i	?	?
CCN1c2ccccc2-c2nc3ccccc3n2C1c1ccco1 (stereo not given)	?	?	?	i	?	16µM*
COc1ccc(CCNC(=O)c2ccc(CS(=O)(=O)c3ccc(C)cc3)o2)cc1OC	?	-4%	26%	4.6µM*!	-2%	-10%
CCc1cc2c(=O)c(-c3cnn(-c4ccccc4)c3)c(C(F)(F)F)oc2c(CN(C)C)c1O	i	-7%	-6%	1.8µM*	-6%	1%
C[C@@H](C(=O)O)c1ccc(C(=O)c2ccccc2)s1	·	-1%[20.6 µM]	-1%[20.6 µM]	·	-3%[17 µM]	13%[2.98 µM]
COc1cc(CNC(=O)c2ccc3c(c2)c(C)c(C)n3Cc2cccc(C)c2)cc(OC)c1OC	i	·	·	i	·	·
SMILES	KB-3-1 cytotox	SW480 rerep	MCF10A rerep	KB-V1 cytotox	Gal4-VP16 FLuc	RORg inh
CCC(COC)NCc1cn(-c2ccc(OC)cc2)nc1-c1cccc(F)c1 (stereo not given)	i	?	16%	5.2µM*	-25%	-43%
COc1ccc(N2CCN(C(=O)C3CCCN(S(=O)(=O)c4ccc5c(c4)oc(=O)n5C)C3)CC2)cc1 (stereo not given)	i	-16%	1%	i	7%	16%
CCOC(=O)c1c(NC(=O)c2ccc(Cl)cc2)csc1C	i	-66%	-58%	9.2µM*	1%	1%
CN(C(=O)CSc1nc2c(c(=O)[nH]1)CCCC2)C1CCCCC1	i	-1%	?	16µM*	-6%	11%
Cn1cc(CNCc2ccc(OC(F)(F)F)cc2)c(-c2ccc3c(c2)OCCO3)n1	i	5%	?	?	3.5µM*	10µM*
COc1cc(OC)c(CN2CCN(c3ccc(F)cc3)CC2)cc1Br	i	14%	3%	16µM*	0%	-2%
COc1cccc(-n2c(CN3CCN(c4ccc(C)cc4)C(C)C3)nc3ccc([N+](=O)[O-])cc3c2=O)c1 (stereo not given)	i	4%	21%	15µM*	-5%	5%[10 µM]
Cc1oc2c(C)c(O)ccc2c(=O)c1-c1cnn(-c2ccccc2)c1	i	-1%	?	i	?	-42%
Cc1nc(-c2ccc(C(=O)Nc3ccccc3F)cc2)cs1	?	-8%	-2%	12µM*	8.9µM*	8.9µM*
CCc1ccccc1NC(=O)CCCSc1nc2ccccc2s1	i	-3%	2%	i	?	?
CCOC(=O)C1=C(C)N(c2ccccc2)C(=O)NC1c1cccc([N+](=O)[O-])c1 (stereo not given)	i	-7%	?	21µM*	-2%	30%
Cc1nc2c(c3c1[nH]c1ccccc13)C(O)CC(C)(C)C2 (stereo not given)	?	?	18µM*	16µM*	-10%	36%
CCn1c(C)c(CS(=O)(=O)c2ccccc2)[nH]c1=O	i	8.2µM*	7.3µM*	i	?	?
CCOC(=O)c1cc2c(=O)n3ccccc3nc2n(Cc2ccco2)c1=NC(=O)c1c(F)cccc1Cl	i	·	·	i	·	·
Brc1ccc2c(c1)OCCOCCOCCOCCOCCO2	i	-6%	-2%	i	1%	-7%
CC(C)(C)N1C(=O)[C@H]2[C@H]3[C@H](O)[C@H](O)C/C(=N/OC[C@@H](O)COCc4ccco4)[C@@H]3CC[C@@H]2C1=O	·	·	·	·	5%[10 µM]	9%[10 µM]
Oc1ccc(/C=N/Nc2ncc(Cl)cc2Cl)cc1	i	2%	13%	i	6%	?
